Source: PubChem
In the library only some 12% were active in any assay of this set; here they are far more common.
G9a block = qHTS Assay for Inhibitors of Histone Lysine Methyltransferase G9a. Histone-lysine N-methyltransferase EHMT2 (Homo sapiens), Q96KQ7. G9a H3K9 monomethylation, AlphaScreen, 2 h. Potency, µM (highest dose often 102 µM), without a hit: at the top dose activity, negative = inhibition, hits mostly inhibitors. hit rate 8.8% among 350,000. AID 504332, 2011; note: % is set by controls: 0 for no effect and ±100 for the full control effect; nearly all actives have a fitted effect of over 75% in size
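Using a bead-based AlphaScreen, monomethylated H3K9 product from 2 h room-temperature reactions (G9a 20 nM, peptide 500 nM, SAM 20 uM) was detected with 0.5 ug/mL rabbit anti-H3K9me1 antibody.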
PLK1 PBD block = qHTS for Inhibitors of PLK1-PDB (polo-like kinase 1 - polo-box domain): Primary Screen; Plk1 PBD binding of FITC phosphopeptide, fluorescence polarization; Potency, µM, for the others: max response, negative = inhibition, hits mostly inhibitors; Serine/threonine-protein kinase PLK1 (Homo sapiens), P53350; hit rate 2.8% among 360,000; note: series mostly up to about 57 µM; % is set by controls: 0 for no effect and ±100 for the full control effect; nearly all actives have a fitted effect of over 65% in size
Sfp PPTase inh = qHTS Assay for Inhibitors of Bacillus subtilis Sfp phosphopantetheinyl transferase (PPTase); 4'-phosphopantetheinyl transferase ffp (Bacillus subtilis), Q9F4F7; Biochemical Sfp PPTase activity, qHTS; Potency, µM, without a hit: largest response in the series, negative = inhibition, actives largely listed as inhibitors; hit rate 3.5% among 310,000; AID 1490, 2009;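 note: the enzyme is Sfp with the accession as filed and its product quenches rhodamine fluorescence; 0% = enzyme reaction without inhibitor and -100% = no enzyme wells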
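Step 1, compound plus 15 nM Sfp-PPTase, 15 min, room temperature. Step 2, add rhodamine-CoA (5 uM) and BHQ-2-YbbR (12.5 uM). Step 3, read 525/598 nm fluorescence at 0 and 30 min.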
HP1b binding inh = HTS for Inhibitors of HP1-beta Chromodomain Interactions with Methylated Histone Tails. Chromobox protein homolog 1 (Homo sapiens), P83916. AlphaScreen HP1-beta / biotin-H3K9me3 peptide binding. Potency, µM (doses to about 114 µM), for inactives: at the highest dose activity change, negative = inhibition, hits mostly inhibitors. hit rate 0.56% among 390,000. AID 540317, 2011; note: nearly all actives have a fitted effect of over 70% in size
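HP1-beta protein (50 nM final) preincubated 30 min at room temperature with biotinylated H3(1-18)K9me3 peptide (50 nM) in PBS pH 7.4, 0.01% Tween-20, then compound added for 30 min. AlphaScreen streptavidin donor/nickel chelate acceptor beads (10 ug/mL final), 30 min dark, luminescence read.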
BAZ2B block = qHTS Assay for Inhibitors of BAZ2B | AlphaScreen BAZ2B-H3K14Ac peptide displacement | AID 504333, 2011 | hit rate 4.4% among 360,000 | Potency, µM (doses to about 114 µM), for inactives: at the highest dose activity change, negative = inhibition, actives largely listed as inhibitors; note: % is set by controls: 0 for no effect and ±100 for the full control effect; nearly all actives have a fitted effect of over 60% in size
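Compounds, titrated to a top concentration of 110 uM, were incubated 30 min at room temperature with preformed BAZ2B/acetyl-K14 H3 peptide complex (50 nM each). Proximity signal was measured by AlphaScreen after 20 min with beads.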
JMJD2A Tudor = qHTS Assay for Inhibitors of JMJD2A-Tudor Domain. AID 504339, 2011. Potency, µM (top dose mostly 114 µM), inactives show at the top dose activity change, negative = inhibition, hits mostly inhibitors. hit rate 4.4% among 390,000. AlphaScreen JMJD2A-Tudor / H3K4me3 peptide binding. Lysine-specific demethylase 4A (Homo sapiens), O75164; note: % is set by controls: 0 for no effect and ±100 for the full control effect; nearly all actives have a fitted effect of over 50% in size
Target sequence (O75164 whole entry, looked up, the tested form may be a part): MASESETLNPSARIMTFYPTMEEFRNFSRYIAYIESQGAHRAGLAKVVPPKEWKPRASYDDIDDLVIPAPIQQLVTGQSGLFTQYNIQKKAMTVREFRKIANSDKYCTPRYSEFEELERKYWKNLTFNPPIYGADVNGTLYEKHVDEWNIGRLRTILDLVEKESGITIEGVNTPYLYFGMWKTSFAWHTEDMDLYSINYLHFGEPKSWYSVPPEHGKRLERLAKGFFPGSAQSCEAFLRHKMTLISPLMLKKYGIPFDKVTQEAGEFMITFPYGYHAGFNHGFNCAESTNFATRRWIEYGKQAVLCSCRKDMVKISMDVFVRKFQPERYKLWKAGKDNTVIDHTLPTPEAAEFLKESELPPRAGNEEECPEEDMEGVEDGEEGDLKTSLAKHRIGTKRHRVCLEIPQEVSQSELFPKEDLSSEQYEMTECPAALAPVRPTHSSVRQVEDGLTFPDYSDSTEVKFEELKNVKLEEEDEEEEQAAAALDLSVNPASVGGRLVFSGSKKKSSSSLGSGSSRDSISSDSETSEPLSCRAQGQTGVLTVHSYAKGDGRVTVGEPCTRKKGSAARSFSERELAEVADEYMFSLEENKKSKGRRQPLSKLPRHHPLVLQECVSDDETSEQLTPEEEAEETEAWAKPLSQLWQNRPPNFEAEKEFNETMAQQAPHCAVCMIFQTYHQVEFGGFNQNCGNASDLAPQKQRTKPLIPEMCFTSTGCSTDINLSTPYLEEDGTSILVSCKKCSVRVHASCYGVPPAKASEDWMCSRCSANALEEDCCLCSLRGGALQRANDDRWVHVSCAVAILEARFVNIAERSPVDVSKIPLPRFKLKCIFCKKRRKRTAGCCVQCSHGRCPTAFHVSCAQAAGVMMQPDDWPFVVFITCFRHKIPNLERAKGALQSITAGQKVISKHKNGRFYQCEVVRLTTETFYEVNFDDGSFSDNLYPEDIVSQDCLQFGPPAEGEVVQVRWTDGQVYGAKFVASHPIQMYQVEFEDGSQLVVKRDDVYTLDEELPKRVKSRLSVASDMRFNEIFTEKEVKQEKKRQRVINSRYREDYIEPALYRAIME
An asterisk follows results filed as active; ? = inconclusive; nt = no result shown; [ ] = dose if it differs, or a comment. Calls come from the whole dose curve; as a rule, active = well fitted curve in the direction sought with a large enough effect; inconclusive = small, poorly fitted or top-dose-only effect, or another doubt; inactive = no such curve, though single readings can be large; an effect the other way counts as inactive or inconclusive. Potency is the fitted concentration of half-maximal effect.

SMILES	G9a block	PLK1 PBD block	Sfp PPTase inh	HP1b binding inh	BAZ2B block	JMJD2A Tudor
COc1ccc(N2CCN(C(=O)c3ccc4c(c3)[nH]c(=S)n3c5ccccc5nc43)CC2)cc1	13µM*	nt	16%	nt	?	nt
Cn1c(=O)[nH]c(=O)c2c1nc(N1CCN(c3cccc(Cl)c3)CC1)n2CCCc1ccccc1	18µM*	nt	9%	nt	11%	nt
O=C(CCSCc1ccccc1Cl)NCCc1ccccc1	2%[59 µM]	nt	nt	6%	-3%	2%
O=C(Nc1cc2c(cc1[N+](=O)[O-])OCCO2)c1cccnc1	nt	-11%	nt	15%	nt	-21%
COc1ccccc1-c1cncnc1NCCN1CCOCC1	nt	nt	-24%	nt	nt	nt
O=C(O)CCCCCCCCc1cn(CCc2c[nH]c3ccccc23)nn1	28µM*	-11%	-16%	14%	-38%	-28%
O=c1c2cc(Cl)ccc2nc(-c2ccccc2)n1O	-29%	-1%	11%	-1%	79µM*	?
O=C(CN1C2CCC1CC(NC(=O)NC1CCCCC1)C2)NC1CC1 (stereo unspecified)	71µM*	-6%	10%	20%	9%	-19%
O=C(CCS(=O)(=O)c1ccccc1)Nc1nc(-c2ccccn2)cs1	nt	-17%	nt	30%	nt	89µM*
Nn1c(SCc2c(F)cccc2F)nnc1-c1ccccn1	-36%	-6%	16%	-5%	13µM*	8.9µM*
CCNC(=S)N/N=C(\C)c1cccc(OC)c1	-33%	-2%	?	48%	-34%	-2%
CCc1nn(CC(=O)NC2CC2)c(=O)c2cc3c(OC)cccc3n12	2%[59 µM]	nt	nt	0%	0%	-12%
CCOC(=O)C1=C(O)/C(=C\c2ccc(CNC(=O)C(=O)Nc3ccccc3)o2)N=C1C	?	-20%	32µM*	1%	56µM*	?
O=C(Nc1ccc(Cl)cc1)Nc1ccc(N2CCOCC2)cc1	-49%[12.7 µM]	-7%	9%	33%	8%	-6%
CC(=O)c1cccc(N=c2scc(-c3ccc(S(=O)(=O)N4CCOCC4)cc3)n2CCO)c1	45µM*	?	-9%	?	?	-34%[57.1 µM]
CN(CC(=O)Nc1ccc(F)cc1)C(=O)CSc1nccn1C	50µM*	0%	nt	25%	-4%	3%
COc1ccccc1C(=O)Nc1nnc2n1CCS2	11µM*	nt	nt	12%[57 µM]	-14%	?
CCc1ccc(C(=O)NC2=NC(c3cc(OC)ccc3OC)CC(=O)N2)cc1 (stereo unspecified)	-3%[59 µM]	nt	nt	28%	1%	3%
COc1ccc(-c2nc3c4ccccc4ccn3c2CN2CCCCC2)cc1OC	?	-5%	10%	-19%	?	?
Cc1nc(NCc2ccccc2)c2nc(-c3ccccc3)n(CCN3CCOCC3)c2n1	nt	nt	7%	nt	nt	nt
C/C(=N/NC(=O)CNC(=O)c1ccc2c(c1)OCO2)c1ccc2c(c1)CCCC2	-2%	-3%	-8%	2%	nt	-4%
C#CCOCCOCCOCCNc1nc(N2CCN(C(=O)[C@H](CCCCN)n3cc(CCCC)nn3)CC2)nc(N2CCN(C(=O)[C@H](CCCCN)n3cc(CCCC)nn3)CC2)n1	40µM*	-6%	-4%	-7%	?	?
CCC(C(=O)N1CCN(c2cccc(Cl)c2)CC1)c1ccccc1 (stereo unspecified)	-6%[12.7 µM]	-1%	-1%	44%	20%	27%
CCC(C)(C)C(=O)Nc1ncc(S(=O)(=O)c2ccc([N+](=O)[O-])cc2)s1	50µM*	-19%	-6%	-20%	?	-35%
COc1ccccc1C(=O)NCCC(=O)NC(C)c1ccc(-n2ccnc2)cc1 (stereo unspecified)	20µM*	2%	nt	35%	-14%	-16%
SMILES	G9a block	PLK1 PBD block	Sfp PPTase inh	HP1b binding inh	BAZ2B block	JMJD2A Tudor
Cc1ccc(C)c(S(=O)(=O)N/N=C/c2ccc(F)cc2)c1	11µM*	-18%	-29%	27%	-4%	-22%
COc1ccc(-n2c(SCC(=O)Nc3nccs3)nnc2-c2ccccc2)cc1	2%	27µM*	-2%	6%	-1%	?
COc1ccc(N=C2SC(CC(=O)Nc3ccccc3)C(=O)N2Cc2ccccn2)cc1 (stereo unspecified)	50µM*	-8%	-14%	27%	?	-33%
O=C(NCCc1ccccc1)c1ccc(NC(=O)C2CCC2)cc1	nt	-16%	nt	19%	nt	-12%
COC(Cc1nnc(SC)n1-c1ccc(Cl)cc1)OC	14%	-5%	9%	4%	5%	-16%
COc1ccc(-n2c(=O)c(-c3ccc(F)cc3)nc3cncnc32)cc1	17%[0.501 µM]	nt	-5%	nt	nt	nt
C/C(=N\Nc1nc(C)cc(C)n1)c1ccc(N2CCOCC2)cc1	-1%	-6%	6%	34%	-10%	-21%
O=S(=O)(c1ccccc1)N1CCN(S(=O)(=O)c2ccccc2)CC1	nt	nt	nt	12%	nt	-4%
CCCSc1nnc(-c2cnn(-c3ccccc3)c2-n2cccc2)n1C	13µM*	-1%	-27%	13%	-32%	0%
COc1ccc(C2NC(=O)NC(C)=C2C(C)=O)cc1 (stereo unspecified)	13µM*	4%	-7%	18%	3%	-16%
